# This is part of a sample that, as a whole, favours compounds with a hit. Of some 79,000 tested, about 15% had one in any assay. Active and inactive are the calls of the source. Cut-off read from the data, not from the text of the source: active = growth inhibition above about 70%; inactive = the rest.
# Experiment: NCI Yeast Anticancer Drug Screen. Data for the cln2 rad14 strain (AID 165);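 note: 0% = growth equal to vehicle treated cultures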
# Conditions: S. cerevisiae cln2 rad14 strain, at 50.0 µM, hits give high values
# Outline: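 Growth of compound-exposed yeast (cln2 rad14 genotype) measured and expressed as inhibition relative to vehicle.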
row,SMILES,growth inhibition
1,O=Nc1c(O)ccc2ccccc12.[Fe].[Na+],96.6% (active)
2,CC(C)Cc1ncc(CC(C)C)n(O)c1=O,81.3% (active)
3,COc1ccc2c(c1)CCc1c-2ccc(C)c1CCC(=O)O,74.2% (active)
4,COc1ccc(/C=C(\C#N)c2ccccc2)cc1OC,54.5% (inactive)
5,CCC(=O)OCC(=O)c1ccc(-c2ccccc2)cc1,-5.4% (inactive)
6,C=C1CC(c2ccc(OCCCN3C(=O)c4ccccc4C3=O)c(OC)c2)OC1=O (stereo not given),89.2% (active)
7,N[C@H](C(=O)O)[C@@H]1CC(Cl)=NO1,85.2% (active)
8,Cc1ccc2c(c1)[n+]([O-])c(N)c(C#N)[n+]2[O-],15.8% (inactive)
9,Cc1cc(O)c2c(c1)C(=O)c1c(c(O)cc(O)c1-c1c(O)cc(O)c3c1C(=O)c1cc(C)cc(O)c1C3=O)C2=O,58.1% (inactive)
10,CC(=O)c1csc2c1C(=O)c1scc(C(C)=O)c1C2=O,88.6% (active)
11,CCC(CCCN(CC)CCc1ccccc1)OC(=O)c1cc(OC)c(OC)c(OC)c1 (stereo not given),35.6% (inactive)
12,COC(CCC[N+](C)(C)C)CC[N+](C)(C)C (stereo not given),95.9% (active)
13,CCC(=O)c1ccc2ccc3ccccc3c2c1,-7.25% (inactive)
14,CN(C)c1nc(N(C)C)oc(=[N+](C)C)n1,57.3% (inactive)
15,COc1ccc(Cc2ccc(N)cc2)cc1,87.8% (active)
16,CN(C)CC(CN(C)C)C(=O)c1ccc(Oc2ccccc2)cc1,99.6% (active)
17,C1C2OC2C2C1C1CC2C2OC12 (stereo not given),19.4% (inactive)
18,Nc1ccc2c(c1)[nH]c(=O)c1cccc(Cl)c12,63.9% (inactive)
19,COc1cccc(C2c3cc4c(cc3OC(Nc3ccccc3)C2C)OCO4)c1O (stereo not given),89.7% (active)
20,Cc1cc(SC#N)cc(C)c1O,49% (inactive)

row,SMILES,growth inhibition
1,CCN(CC)CCCNc1ncc(C)c2c1c1ccc3c(O)cccc3c1n2C,-17.4% (inactive)
2,O=C1c2ccccc2C(O)(C#Cc2ccccc2)c2cnccc21 (stereo not given),97% (active)
3,CC(=O)Nc1nnc(C)s1,13% (inactive)
4,CC1CN(CC(O)c2ccc(Br)cc2)CC(C)O1 (stereo not given),68.7% (inactive)
5,O=C(C=P(c1ccccc1)(c1ccccc1)c1ccccc1)CC(=S)CC(=O)C=P(c1ccccc1)(c1ccccc1)c1ccccc1,96.2% (active)
6,CN(C)CCC(/C=C/c1ccccc1)=N\Nc1ccc(Cl)cc1Cl,98.7% (active)
7,Oc1c(Cl)cc(Br)cc1Cl,78.5% (active)
8,Cc1ccc2c(ccc(CC(=S)[S-])[n+]2C)c1,47.3% (inactive)
9,Cc1ccc2c(c1)C(=O)N(CC[P+](c1ccccc1)(c1ccccc1)c1ccccc1)C2=O,36% (inactive)
10,Nc1ncnc2c1c(-c1ccccc1)cn2-c1ccc(Cl)cc1,42.8% (inactive)
11,Nc1nnc(-c2cc([N+](=O)[O-])cc([N+](=O)[O-])c2)o1,-20.2% (inactive)
12,COc1cc2c(cc1OC)C(Cl)C(c1ccc(F)cc1)=C2Cl (stereo not given),10.4% (inactive)
13,COc1ccc(C2Oc3c(cccc3OC)C=C2[N+](=O)[O-])cc1 (stereo not given),-4.5% (inactive)
14,O=C(O)c1cc2cc3ccccc3cc2cc1O,55.2% (inactive)
15,Oc1ccc2ccc3ccccc3c2c1,99.5% (active)
16,COC(=O)c1ccc(OC)cc1,20.7% (inactive)
17,Clc1ccc2c(NCCCCCCNc3ccnc4cc(Cl)ccc34)ccnc2c1,72.4% (active)
18,COc1ccc(C2C3=C(CCC(CN(C)C)C3=O)OC3=C2C(=O)C(CN(C)C)CC3)cc1 (stereo not given),44.7% (inactive)
19,CC(C)CC(NC(=O)COc1c(Cl)cc(Cl)c(Cl)c1Cl)C(=O)O (stereo not given),3.35% (inactive)
20,Cc1nc2c(=O)[nH]c3ccc(Cl)cc3c2o1,77.3% (active)

# — PubChem BioAssay (NCI)
